The results in this text go back to paper PMC8384837, “Expanding the binding specificity for RNA recognition by a PUF domain”.

Holding throughout (assay): yeast three-hybrid, YBZ-1, SC-Leu-His + 0.5 mM 3-AT, 4 days
Conditions in all cases: tags: N-Gal4 AD-HA kept; label: inside an RPR1-promoter hybrid RNA with tandem MS2 sites; ssRNA

The target of one test is PUM1 PUF domain R1-RLT (Homo sapiens, UniProt Q14671 828-1176, S863R;R864L;Q867T). The method in brief:
(§1)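 The interaction score is the log change in variant frequency from input to selection. Scores were computed in log2 with a pseudocount of 1 for absent variants, using Illumina sequencing of PCR-amplified repeat regions. The input came from four days on SC-Leu and the selection from four days on SC-Leu-His + 0.5 mM 3-AT. The cells were strain YBZ-1 (LexA–MS2 coat fusion, HIS3 reporter) co-expressing Pumilio-1 PUF domain libraries and matching RNA elements from a centromeric plasmid.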

The target of the next test is PUM1 PUF domain R4-ARS (Homo sapiens, UniProt Q14671 828-1176, N971A;H972R;Q975S). In outline:
as §1

A further test deals with PUM1 PUF domain R4-CPG (Homo sapiens, UniProt Q14671 828-1176, N971C;H972P;Q975G). The method in brief:
as §1

The target in another test is PUM1 PUF domain R3-SPW (Homo sapiens, UniProt Q14671 828-1176, C935S;R936P;Q939W). In outline:
as §1

For the next test, the target named is PUM1 PUF domain R8-YYR (Homo sapiens, UniProt Q14671 828-1176, N1122Y;Q1126R). In outline:
as §1

The next test deals with PUM1 PUF domain R3-SPD (Homo sapiens, UniProt Q14671 828-1176, C935S;R936P;Q939D). In outline:
as §1

Another test deals with PUM1 PUF domain R5-ERC (Homo sapiens, UniProt Q14671 828-1176, C1007E;Q1011C). In outline: as §1
A further test addresses PUM1 PUF domain R5-LHG (Homo sapiens, UniProt Q14671 828-1176, C1007L;R1008H;Q1011G). In outline: as §1
Another test addresses PUM1 PUF domain R2-VYL (Homo sapiens, UniProt Q14671 828-1176, N899V;Q903L). In outline:
as §1

The next test has as its target PUM1 PUF domain R5-KTL (Homo sapiens, UniProt Q14671 828-1176, C1007K;R1008T;Q1011L). The method in brief:
as §1

The target of a further test is PUM1 PUF domain R5-KRD (Homo sapiens, UniProt Q14671 828-1176, C1007K;Q1011D). In outline: as §1
The target in another test is PUM1 PUF domain R5-KQV (Homo sapiens, UniProt Q14671 828-1176, C1007K;R1008Q;Q1011V). The method in brief:
as §1

A further test concerns the target PUM1 PUF domain R3-RTF (Homo sapiens, UniProt Q14671 828-1176, C935R;R936T;Q939F). The method in brief:
as §1

The target of another test is PUM1 PUF domain R5-LWV (Homo sapiens, UniProt Q14671 828-1176, C1007L;R1008W;Q1011V). In outline:
as §1

The next test deals with PUM1 PUF domain R8-PWY (Homo sapiens, UniProt Q14671 828-1176, N1122P;Y1123W;Q1126Y). In outline:
as §1

The target in another test is PUM1 PUF domain R8-SYN (Homo sapiens, UniProt Q14671 828-1176, N1122S;Q1126N). The method in brief:
as §1

The target of the next test is PUM1 PUF domain R7-RGL (Homo sapiens, UniProt Q14671 828-1176, S1079R;N1080G;E1083L). In outline: as §1
The next test addresses PUM1 PUF domain R7-TPG (Homo sapiens, UniProt Q14671 828-1176, S1079T;N1080P;E1083G). In outline:
as §1

A further test has as its target PUM1 PUF domain R7-GIV (Homo sapiens, UniProt Q14671 828-1176, S1079G;N1080I;E1083V). The method in brief: as §1
In the next test the target is PUM1 PUF domain R3-TCD (Homo sapiens, UniProt Q14671 828-1176, C935T;R936C;Q939D). In outline: as §1
Chain of PUM1 PUF domain R3-TCD (Q14671 828-1176 C935T/R936C/Q939D): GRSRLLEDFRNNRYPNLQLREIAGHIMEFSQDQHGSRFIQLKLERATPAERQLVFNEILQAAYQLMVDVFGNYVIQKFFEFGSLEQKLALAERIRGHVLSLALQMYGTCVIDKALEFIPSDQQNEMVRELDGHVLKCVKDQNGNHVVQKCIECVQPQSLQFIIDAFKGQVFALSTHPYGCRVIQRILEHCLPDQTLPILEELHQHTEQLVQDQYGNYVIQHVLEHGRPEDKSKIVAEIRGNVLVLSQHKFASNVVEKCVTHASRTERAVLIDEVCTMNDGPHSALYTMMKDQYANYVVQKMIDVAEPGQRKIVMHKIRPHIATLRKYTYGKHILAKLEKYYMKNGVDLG

Chain of PUM1 PUF domain R1-RLT (Q14671 828-1176 S863R/R864L/Q867T): as the sequence (Q14671 828-1176 C935T/R936C/Q939D) above, with S36R, R37L, Q40T, T108C, C109R, D112Q counted along it
Chain of PUM1 PUF domain R5-LHG (Q14671 828-1176 C1007L/R1008H/Q1011G): as the sequence (Q14671 828-1176 C935T/R936C/Q939D) above, with T108C, C109R, D112Q, C180L, R181H, Q184G counted along it
Chain of PUM1 PUF domain R4-ARS (Q14671 828-1176 N971A/H972R/Q975S): as the sequence (Q14671 828-1176 C935T/R936C/Q939D) above, with T108C, C109R, D112Q, N144A, H145R, Q148S counted along it
Chain of PUM1 PUF domain R5-KRD (Q14671 828-1176 C1007K/Q1011D): as the sequence (Q14671 828-1176 C935T/R936C/Q939D) above, with T108C, C109R, D112Q, C180K, Q184D counted along it
Chain of PUM1 PUF domain R5-ERC (Q14671 828-1176 C1007E/Q1011C): as the sequence (Q14671 828-1176 C935T/R936C/Q939D) above, with T108C, C109R, D112Q, C180E, Q184C counted along it
Chain of PUM1 PUF domain R4-CPG (Q14671 828-1176 N971C/H972P/Q975G): as the sequence (Q14671 828-1176 C935T/R936C/Q939D) above, with T108C, C109R, D112Q, N144C, H145P, Q148G counted along it
Chain of PUM1 PUF domain R5-KQV (Q14671 828-1176 C1007K/R1008Q/Q1011V): as the sequence (Q14671 828-1176 C935T/R936C/Q939D) above, with T108C, C109R, D112Q, C180K, R181Q, Q184V counted along it
Chain of PUM1 PUF domain R5-KTL (Q14671 828-1176 C1007K/R1008T/Q1011L): as the sequence (Q14671 828-1176 C935T/R936C/Q939D) above, with T108C, C109R, D112Q, C180K, R181T, Q184L counted along it
Chain of PUM1 PUF domain R5-LWV (Q14671 828-1176 C1007L/R1008W/Q1011V): as the sequence (Q14671 828-1176 C935T/R936C/Q939D) above, with T108C, C109R, D112Q, C180L, R181W, Q184V counted along it
Chain of PUM1 PUF domain R8-YYR (Q14671 828-1176 N1122Y/Q1126R): as the sequence (Q14671 828-1176 C935T/R936C/Q939D) above, with T108C, C109R, D112Q, N295Y, Q299R counted along it
Chain of PUM1 PUF domain R7-RGL (Q14671 828-1176 S1079R/N1080G/E1083L): as the sequence (Q14671 828-1176 C935T/R936C/Q939D) above, with T108C, C109R, D112Q, S252R, N253G, E256L counted along it
Chain of PUM1 PUF domain R3-SPW (Q14671 828-1176 C935S/R936P/Q939W): as the sequence (Q14671 828-1176 C935T/R936C/Q939D) above, with T108S, C109P, D112W counted along it
Chain of PUM1 PUF domain R8-PWY (Q14671 828-1176 N1122P/Y1123W/Q1126Y): as the sequence (Q14671 828-1176 C935T/R936C/Q939D) above, with T108C, C109R, D112Q, N295P, Y296W, Q299Y counted along it
Chain of PUM1 PUF domain R3-RTF (Q14671 828-1176 C935R/R936T/Q939F): as the sequence (Q14671 828-1176 C935T/R936C/Q939D) above, with T108R, C109T, D112F counted along it
Chain of PUM1 PUF domain R8-SYN (Q14671 828-1176 N1122S/Q1126N): as the sequence (Q14671 828-1176 C935T/R936C/Q939D) above, with T108C, C109R, D112Q, N295S, Q299N counted along it
Chain of PUM1 PUF domain R2-VYL (Q14671 828-1176 N899V/Q903L): as the sequence (Q14671 828-1176 C935T/R936C/Q939D) above, with N72V, Q76L, T108C, C109R, D112Q counted along it
Chain of PUM1 PUF domain R3-SPD (Q14671 828-1176 C935S/R936P/Q939D): as the sequence (Q14671 828-1176 C935T/R936C/Q939D) above, with T108S, C109P counted along it
Chain of PUM1 PUF domain R7-TPG (Q14671 828-1176 S1079T/N1080P/E1083G): as the sequence (Q14671 828-1176 C935T/R936C/Q939D) above, with T108C, C109R, D112Q, S252T, N253P, E256G counted along it
Chain of PUM1 PUF domain R7-GIV (Q14671 828-1176 S1079G/N1080I/E1083V): as the sequence (Q14671 828-1176 C935T/R936C/Q939D) above, with T108C, C109R, D112Q, S252G, N253I, E256V counted along it

Consider “GGCUAGAACUAGUGGAUCCCCCGGCGCCCGGCGGCUCGAGCCCGGGUAAGUGUAAAUCGUCUGCAUGCCGCCGGGCGCCAUGCCUGCAGGUCGACUCUAGAAAACAUG”, for which the binding signal with PUM1 PUF domain R1-RLT is 4.76 log2 enrichment (interaction score).
Regarding “GGCUAGAACUAGUGGAUCCCCCGGCGCCCGGCGGCUCGAGCCCGGGUAAGUGUAAAUAGUCUGCAUGCCGCCGGGCGCCAUGCCUGCAGGUCGACUCUAGAAAACAUG”, the binding signal was 4.61 log2 enrichment (interaction score) in the test with PUM1 PUF domain R4-ARS; 4.34 log2 enrichment (interaction score) with PUM1 PUF domain R4-CPG; 3.13 log2 enrichment (interaction score) in the test with PUM1 PUF domain R3-SPW; 5.34 log2 enrichment (interaction score) with PUM1 PUF domain R8-YYR; 3.36 log2 enrichment (interaction score) with PUM1 PUF domain R3-SPD; 2.93 log2 enrichment (interaction score) in the test with PUM1 PUF domain R5-ERC. Also, the binding signal in the test with PUM1 PUF domain R5-LHG is 2.63 log2 enrichment (interaction score).
Regarding “GGCUAGAACUAGUGGAUCCCCCGGCGCCCGGCGGCUCGAGCCCGGGUAAGUGUAAAAAGUCUGCAUGCCGCCGGGCGCCAUGCCUGCAGGUCGACUCUAGAAAACAUG”, the binding signal with PUM1 PUF domain R2-VYL is 2.41 log2 enrichment (interaction score).
Take “GGCUAGAACUAGUGGAUCCCCCGGCGCCCGGCGGCUCGAGCCCGGGUAAGUGUCAAUAGUCUGCAUGCCGCCGGGCGCCAUGCCUGCAGGUCGACUCUAGAAAACAUG”: the binding signal with PUM1 PUF domain R5-ERC was 1.33 log2 enrichment (interaction score); with PUM1 PUF domain R5-KTL, 2.84 log2 enrichment (interaction score); in the test with PUM1 PUF domain R5-LHG, 1.75 log2 enrichment (interaction score); with PUM1 PUF domain R5-KRD, 6.86 log2 enrichment (interaction score); in the test with PUM1 PUF domain R5-KQV, 5.39 log2 enrichment (interaction score).
As for “GGCUAGAACUAGUGGAUCCCCCGGCGCCCGGCGGCUCGAGCCCGGGUAAGUGUAAUUAGUCUGCAUGCCGCCGGGCGCCAUGCCUGCAGGUCGACUCUAGAAAACAUG”, the binding signal with PUM1 PUF domain R3-RTF was 2.83 log2 enrichment (interaction score).
Turning to “GGCUAGAACUAGUGGAUCCCCCGGCGCCCGGCGGCUCGAGCCCGGGUAAGUGUAUAUAGUCUGCAUGCCGCCGGGCGCCAUGCCUGCAGGUCGACUCUAGAAAACAUG”, the values for the binding signal with PUM1 PUF domain R4-ARS and in the test with PUM1 PUF domain R4-CPG were 2.12 log2 enrichment (interaction score) and 3.14 log2 enrichment (interaction score), respectively.
On to “GGCUAGAACUAGUGGAUCCCCCGGCGCCCGGCGGCUCGAGCCCGGGUAAGUGUACAUAGUCUGCAUGCCGCCGGGCGCCAUGCCUGCAGGUCGACUCUAGAAAACAUG”, for which the binding signal in the test with PUM1 PUF domain R4-ARS was 3.28 log2 enrichment (interaction score); with PUM1 PUF domain R4-CPG, 2.44 log2 enrichment (interaction score).
For the sequence “GGCUAGAACUAGUGGAUCCCCCGGCGCCCGGCGGCUCGAGCCCGGGUAAGUGUGAAUAGUCUGCAUGCCGCCGGGCGCCAUGCCUGCAGGUCGACUCUAGAAAACAUG”, the binding signal was 3.21 log2 enrichment (interaction score) in the test with PUM1 PUF domain R5-ERC, 4.33 log2 enrichment (interaction score) with PUM1 PUF domain R5-LHG, 1.06 log2 enrichment (interaction score) with PUM1 PUF domain R5-KRD and 1.82 log2 enrichment (interaction score) in the test with PUM1 PUF domain R5-LWV.
“GGCUAGAACUAGUGGAUCCCCCGGCGCCCGGCGGCUCGAGCCCGGGUAAGUGUAAAUGGUCUGCAUGCCGCCGGGCGCCAUGCCUGCAGGUCGACUCUAGAAAACAUG”: in the test with PUM1 PUF domain R1-RLT, the binding signal was 3.03 log2 enrichment (interaction score).
For “GGCUAGAACUAGUGGAUCCCCCGGCGCCCGGCGGCUCGAGCCCGGGUAAGCGUAAAUAGUCUGCAUGCCGCCGGGCGCCAUGCCUGCAGGUCGACUCUAGAAAACAUG”, the binding signal with PUM1 PUF domain R8-PWY is 2.57 log2 enrichment (interaction score); with PUM1 PUF domain R8-YYR, 5.94 log2 enrichment (interaction score); in the test with PUM1 PUF domain R8-SYN it was 2.66 log2 enrichment (interaction score).
Consider “GGCUAGAACUAGUGGAUCCCCCGGCGCCCGGCGGCUCGAGCCCGGGUAAGUGUUAAUAGUCUGCAUGCCGCCGGGCGCCAUGCCUGCAGGUCGACUCUAGAAAACAUG”, for which the binding signal is 1.72 log2 enrichment (interaction score) with PUM1 PUF domain R5-KTL, 4.94 log2 enrichment (interaction score) with PUM1 PUF domain R5-KRD, 2.42 log2 enrichment (interaction score) with PUM1 PUF domain R5-KQV and 2.42 log2 enrichment (interaction score) with PUM1 PUF domain R5-LWV.
Regarding “GGCUAGAACUAGUGGAUCCCCCGGCGCCCGGCGGCUCGAGCCCGGGUAAGUUUAAAUAGUCUGCAUGCCGCCGGGCGCCAUGCCUGCAGGUCGACUCUAGAAAACAUG”, the binding signal in the test with PUM1 PUF domain R7-RGL is 3.07 log2 enrichment (interaction score); with PUM1 PUF domain R7-TPG, 4.42 log2 enrichment (interaction score); with PUM1 PUF domain R7-GIV it was 2.42 log2 enrichment (interaction score).
With “GGCUAGAACUAGUGGAUCCCCCGGCGCCCGGCGGCUCGAGCCCGGGUAAGUCUAAAUAGUCUGCAUGCCGCCGGGCGCCAUGCCUGCAGGUCGACUCUAGAAAACAUG”, the binding signal with PUM1 PUF domain R7-RGL was 1.29 log2 enrichment (interaction score).
With “GGCUAGAACUAGUGGAUCCCCCGGCGCCCGGCGGCUCGAGCCCGGGUAAGUGUAAAUUGUCUGCAUGCCGCCGGGCGCCAUGCCUGCAGGUCGACUCUAGAAAACAUG”, the binding signal with PUM1 PUF domain R1-RLT was 4.16 log2 enrichment (interaction score).
Regarding “GGCUAGAACUAGUGGAUCCCCCGGCGCCCGGCGGCUCGAGCCCGGGUAAGUGUAAGUAGUCUGCAUGCCGCCGGGCGCCAUGCCUGCAGGUCGACUCUAGAAAACAUG”, the binding signal in the test with PUM1 PUF domain R3-TCD is 4.9 log2 enrichment (interaction score).
